We go through 5 compounds from PubChem BioAssay (EPA / NIEHS).

Read-out in assay [1]: Vascular endothelial growth factor receptor 2 (Homo sapiens) (UniProt P35968)
Kind of assay: BSK_4H_VEGFRII: BioMAP Diversity Plus: 4H Assay for Vascular endothelial growth factor receptor 2 (VEGFR2) Biomarker Activity (AID 2283031).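 For AC50: cell-surface VEGFR2 protein level quantified by ELISA.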 Particulars: primary human endothelial cells (HUVEC); actives raise or lower the signal. Put shortly: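 In this multiplexed HUVEC system, biomarker ELISA was performed after 24 h chemical exposure. Parallel SRB staining (TCA fixation, 560 nm) tracked cytotoxicity; DMSO served as baseline.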

Read-out in assay [2]: Human Leukocyte Antigen - DR isotype (HLADR), HLA-DRA (gene 3122)
Kind of assay: BSK_BE3C_HLADR: BioMAP Diversity Plus: BE3C Assay for Human Leukocyte Antigen - DR isotype (HLADR) Biomarker Activity (AID 2283032). Particulars: primary human bronchial epithelial cells; actives raise or lower the signal. The essentials: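 Chemicals are dosed onto BE3C bronchial epithelial cultures of human origin and left 24 h. HLA-DR is then measured by ELISA, and the endpoint is fitted in both directions using DMSO as the activity baseline.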

Read-out in assay [3]: Vascular cell adhesion molecule 1 (VCAM1), VCAM1 (gene 7412)
Kind of assay: BSK_4H_VCAM1: BioMAP Diversity Plus: 4H Assay for Vascular cell adhesion molecule 1 (VCAM1) Biomarker Activity (AID 2283033).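 For outcome: cell-surface VCAM-1 protein measured by ELISA.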 Particulars: primary human endothelial cells (HUVEC); actives raise or lower the signal. Put shortly:
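Chemicals are added to primary human umbilical vein endothelial cells. After 24 h, VCAM-1 levels are measured by ELISA. Values come from bidirectional fitting referenced to DMSO.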

Read-out in assay [4]: Interferon-gamma inducible Protein 10 (IP10), CXCL10 (gene 3627)
Kind of assay: BSK_BE3C_IP10: BioMAP Diversity Plus: BE3C Assay for Interferon-gamma inducible Protein 10 (IP10) Biomarker Activity (AID 2283034). The following applies: primary human bronchial epithelial cells; actives raise or lower the signal. The essentials:
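IP-10 quantified by ELISA serves as the endpoint. Cells: primary human bronchial epithelium, read 24 h after compound addition. Activity is derived by bidirectional fitting with DMSO as negative control.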

Read-out in assay [5]: Monokine induced gamma interferon (MIG), CXCL9 (gene 4283)
Kind of assay: BSK_BE3C_MIG: BioMAP Diversity Plus: BE3C Assay for Monokine induced gamma interferon (MIG) Biomarker Activity (AID 2283035).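 Note: MIG protein measured by ELISA in BE3C cultures after 24 h of dosing.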 Particulars: primary human bronchial epithelial cells; actives raise or lower the signal. The essentials:
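ELISA quantified MIG after 24 h exposure of primary bronchial epithelial cultures, analysed in both directions relative to DMSO. Cytotoxicity tracked in parallel cultures by sulforhodamine B staining.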

Read-out in assay [6]: Transforming growth factor beta 1 (TGFb1), TGFB1 (gene 7040)
Kind of assay: BSK_BE3C_TGFb1: BioMAP Diversity Plus: BE3C Assay for Transforming growth factor beta 1 (TGFb1) Biomarker Activity (AID 2283036;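 note: TGF-b1 protein level measured by ELISA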). The following applies: primary human bronchial epithelial cells; actives raise or lower the signal. Put shortly: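 Bronchial epithelial primary cells are treated with test chemical, then TGF-b1 is quantified by ELISA after 24 hours. Values derive from bidirectional fitting against DMSO, with cytotoxicity checked by SRB staining in parallel cultures.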

Read-out in assay [7]: Plasminogen activator inhibitor-1 (PAI1), SERPINE1 (gene 5054)
Kind of assay: BSK_BE3C_PAI1: BioMAP Diversity Plus: BE3C Assay for Plasminogen activator inhibitor-1 (PAI1) Biomarker Activity (AID 2283037). Particulars: primary human bronchial epithelial cells; actives raise or lower the signal. Put shortly: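 Values derive from bidirectional fitting against DMSO baseline of PAI-1 levels, measured by ELISA in human bronchial epithelial cells 24 h after compound addition.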

Read-out in assay [8]: urokinase plasminogen activator (uPA), PLAU (gene 5328)
Kind of assay: BSK_BE3C_uPA: BioMAP Diversity Plus: BE3C Assay for urokinase plasminogen activator (uPA) Biomarker Activity (AID 2283038).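 For outcome: uPA protein level quantified by ELISA in cell cultures; uPA read one day after compound addition.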 The following applies: primary human bronchial epithelial cells; actives raise or lower the signal. Put shortly: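 Using confluent primary human lung bronchial epithelial cultures, we dosed chemicals, waited 24 h, then ran a uPA ELISA, fitting bidirectionally against DMSO.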

Read-out in assay [9]: Urokinase-type plasminogen activator receptor (uPAR), PLAUR (gene 5329)
Kind of assay: BSK_BE3C_uPAR: BioMAP Diversity Plus: BE3C Assay for Urokinase-type plasminogen activator receptor (uPAR) Biomarker Activity (AID 2283039).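 Note: uPAR protein level measured by ELISA on the cells; cells exposed to compound for one day before measurement.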 Particulars: primary human bronchial epithelial cells; actives raise or lower the signal. The essentials:
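Steps: dose human primary bronchial epithelial cells, incubate 24 h, measure uPAR by ELISA, then fit gain- or loss-of-signal response bidirectionally relative to DMSO.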

Read-out in assay [10]: Interleukin-6 (IL6), IL6 (gene 3569)
Kind of assay: BSK_CASM3C_IL6: BioMAP Diversity Plus: CASM3C Assay for Interleukin-6 (IL6) Biomarker Activity for (AID 2283040). The following applies: primary human coronary artery smooth muscle cells; actives raise or lower the signal.

Read-out in assay [11]: Tissue plasminogen activator (tPA), PLAT (gene 5327)
Kind of assay: BSK_BE3C_tPA: BioMAP Diversity Plus: BE3C Assay for Tissue plasminogen activator (tPA) Biomarker Activity (AID 2283041).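 Note: tPA level quantified by ELISA one day after compound addition.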 The following applies: primary human bronchial epithelial cells; actives raise or lower the signal. The essentials: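 Gain- or loss-of-signal in tPA, measured by ELISA, derived by bidirectional fitting against DMSO. Cells: human primary bronchial epithelial; read at 24 h after chemical dosing.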

Read-out in assay [12]: Interleukin-8 (IL8), CXCL8 (gene 3576)
Kind of assay: BSK_CASM3C_IL8: BioMAP Diversity Plus: CASM3C Assay for Interleukin-8 (IL8) Biomarker Activity (AID 2283042).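 Note: IL-8 protein level quantified by ELISA.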 The following applies: primary human coronary artery smooth muscle cells; actives raise or lower the signal.

Read-out in assay [13]: Human Leukocyte Antigen - DR isotype (HLADR), HLA-DRA (gene 3122)
Kind of assay: BSK_CASM3C_HLADR: BioMAP Diversity Plus: CASM3C Assay for Human Leukocyte Antigen - DR isotype (HLADR) Biomarker Activity (AID 2283043).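 Note: cell-surface HLA-DR protein level quantified by ELISA.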 The following applies: primary human coronary artery smooth muscle cells; actives raise or lower the signal.

Read-out in assay [14]: Macrophage colony-stimulating factor (MCSF), CSF1 (gene 1435)
Kind of assay: BSK_CASM3C_MCSF: BioMAP Diversity Plus: CASM3C Assay for Macrophage colony-stimulating factor (MCSF) Biomarker Activity (AID 2283044).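 Note: M-CSF protein amount quantified by ELISA after 24 h exposure.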 The following applies: primary human coronary artery smooth muscle cells; actives raise or lower the signal.

Read-out in assay [15]: Low-density lipoprotein receptor (LDLR), LDLR (gene 3949)
Kind of assay: BSK_CASM3C_LDLR: BioMAP Diversity Plus: CASM3C Assay for Low-density lipoprotein receptor (LDLR) Biomarker Activity (AID 2283045).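 Note: LDLR protein level on the cell surface quantified by ELISA.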 The following applies: primary human coronary artery smooth muscle cells; actives raise or lower the signal.

Read-out in assay [16]: Monocyte Chemoattractant Protein-1 (MCP1), CCL2 (gene 6347)
Kind of assay: BSK_CASM3C_MCP1: BioMAP Diversity Plus: CASM3C Assay for Monocyte Chemoattractant Protein-1 (MCP1) Biomarker Activity (AID 2283046).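 Note: MCP-1 level quantified by ELISA 24 h after dosing.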 Particulars: primary human coronary artery smooth muscle cells; actives raise or lower the signal.

The nature of assay [17]: BSK_CASM3C_Proliferation: Cell Proliferation Assessment in the BioMAP Diversity Plus: CASM3C Assay (AID 2283047).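 Note: sulforhodamine B total protein stain as relative cell number at 560 nm; sub-confluent cells exposed 48 h before staining; fitted both ways against DMSO so gain or loss of cell number.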 Particulars: primary human coronary artery smooth muscle cells.
Read-out in assay [18]: Monokine induced gamma interferon (MIG), CXCL9 (gene 4283)
Kind of assay: BSK_CASM3C_MIG: BioMAP Diversity Plus: CASM3C Assay for Monokine induced gamma interferon (MIG) Biomarker Activity (AID 2283048).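 Note: MIG protein level measured by ELISA.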 The following applies: primary human coronary artery smooth muscle cells; actives raise or lower the signal.

Read-out in assay [19]: serum amyloid A (SAA), SAA1 (gene 6288)
Kind of assay: BSK_CASM3C_SAA: BioMAP Diversity Plus: CASM3C Assay for serum amyloid A (SAA) Biomarker Activity (AID 2283049).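 Note: SAA protein level quantified by ELISA.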 Particulars: primary human coronary artery smooth muscle cells; actives raise or lower the signal.

Assay [20] can be described thus: BSK_CASM3C_SRB: Viability Assessment in the BioMAP Diversity Plus: CASM3C Assay (AID 2283050).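 Note: total protein by SRB staining as cytotoxicity measure in parallel cultures.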 The following applies: primary human coronary artery smooth muscle cells.

Calls of active or inactive are those of the source. Rule for the calls: active = hit-call score of the fitted dose curve at least 0.9, where 1 is the maximum; inactive = score below 0.9.

The AC50 is the midpoint of the concentration-response curve, whichever way the signal moves. `CO/C=C(/C(=O)OC)c1ccccc1COc1cccc(C(F)(F)F)n1`: the result in assay [1], in [2], in [5], in assay [6], in assay [7] and in assay [8] was inactive. For the same compound, the outcome in [9], in [11], in assay [13], in [14], in assay [15] and in assay [16] was inactive. For the same compound, the result in assay [18], in assay [19] and in assay [20] was inactive. Besides, the AC50 in assay [3] was 4.02 µM (active); in assay [4], 3.97 µM (active); in assay [10], 5.93 µM (active); in assay [12], 3.94 µM (active); in assay [17] it was 5.66 µM (active).

For `C[C@]12CCC(=O)C=C1CC[C@@H]1[C@@H]2CC[C@@]2(C)[C@H]1CC[C@]2(C)O`, the outcome in [1], in [2], in [3], in assay [4], in assay [5] and in assay [6] was inactive. Also, the result in [7], in assay [8], in assay [9], in assay [10], in assay [11] and in [12] was inactive. For the same compound, the outcome in assay [13], in assay [14], in assay [15], in assay [16], in assay [17] and in [18] was inactive. Besides, the outcome in assay [19] and in [20] was inactive.

Regarding `ClC(Cl)=C(c1ccc(Cl)cc1)c1ccc(Cl)cc1`, the AC50 in assay [1] was 34.9 µM (active); in [3], 28.6 µM (active); in [8] it was 13.1 µM (active); in [13], 20 µM (active); in [14], 20 µM (active); in assay [17], 29.1 µM (active). Moreover, the outcome in [2], in assay [4], in [5], in assay [6], in assay [7] and in assay [9] was inactive. Also, the result in assay [10], in [11], in assay [12], in assay [15], in [16] and in assay [18] was inactive. In addition, the outcome in [19] and in assay [20] was inactive.

For `CN(C)CCO`, the outcome in [1], in assay [2], in [3], in [4], in [5] and in assay [6] was inactive. The outcome in [7], in assay [8], in assay [9], in [10], in [11] and in [12] was inactive. The result in [13], in assay [14], in assay [15], in assay [16], in [17] and in assay [18] was inactive. The outcome in assay [19] and in assay [20] was inactive.

As to `C=CC(N)=O`, the outcome in assay [1], in [2], in assay [3], in assay [4], in assay [5] and in [6] was inactive. For the same compound, the outcome in assay [7], in assay [8], in [9], in assay [10], in [11] and in assay [12] was inactive. Besides, the outcome in assay [13], in [14], in assay [15], in assay [17], in assay [18] and in [19] was inactive. Moreover, the outcome in assay [20] was inactive. For the same compound, the AC50 in assay [16] is 887 nM (active).
